Assay results: publication PMC9911399, “Two distinct binding modes provide the RNA-binding protein RbFox with extraordinary sequence specificity”
Positions count from the first letter of the chain named. Over roughly 16,000 sequences, “ka relative to ugcaugu” has its median near 0.096; the highest 2% begin near 0.35. The sample as a whole holds a higher share of the highest values than the screen did.

T1: RBFOX1 RRM RbFoxmut (Fox-RRM*) (Homo sapiens, UniProt Q9NWB1 109-208, R118D;E147R;N151S;E152T)
T1 sequence: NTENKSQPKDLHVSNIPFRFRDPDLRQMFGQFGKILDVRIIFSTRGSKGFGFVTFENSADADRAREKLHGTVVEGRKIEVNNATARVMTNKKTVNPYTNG

B1: AGGCAUC (DNA:RNA)
RNA: GGGAGACCGGAAUUCAGAUUGUCCAGGCAUCUUAAAUCCCGUCGUAGCCACCA
DNA 1: CAATCTGAATTCCGGTCTCCC
DNA 2: TGGTGGCTACGACGGGATT
B2: GGGCAUA (DNA:RNA)
RNA: B1 RNA with A25G, C31A
DNA 1: CAATCTGAATTCCGGTCTCCC
DNA 2: TGGTGGCTACGACGGGATT
B3: GGGCAUG (DNA:RNA)
RNA: B1 RNA with A25G, C31G
DNA 1: CAATCTGAATTCCGGTCTCCC
DNA 2: TGGTGGCTACGACGGGATT
B4: UCCCUCG (DNA:RNA)
RNA: B1 RNA with A25U, G26C, G27C, A29U, U30C, C31G
DNA 1: CAATCTGAATTCCGGTCTCCC
DNA 2: TGGTGGCTACGACGGGATT
B5: CAACAUU (DNA:RNA)
RNA: B1 RNA with A25C, G26A, G27A, C31U
DNA 1: CAATCTGAATTCCGGTCTCCC
DNA 2: TGGTGGCTACGACGGGATT
B6: UUGUUCU (DNA:RNA)
RNA: B1 RNA with A25U, G26U, C28U, A29U, U30C, C31U
DNA 1: CAATCTGAATTCCGGTCTCCC
DNA 2: TGGTGGCTACGACGGGATT
B7: AGUGUUG (DNA:RNA)
RNA: B1 RNA with G27U, C28G, A29U, C31G
DNA 1: CAATCTGAATTCCGGTCTCCC
DNA 2: TGGTGGCTACGACGGGATT
B8: AGUCACC (DNA:RNA)
RNA: B1 RNA with G27U, U30C
DNA 1: CAATCTGAATTCCGGTCTCCC
DNA 2: TGGTGGCTACGACGGGATT
B9: UGUACCC (DNA:RNA)
RNA: B1 RNA with A25U, G27U, C28A, A29C, U30C
DNA 1: CAATCTGAATTCCGGTCTCCC
DNA 2: TGGTGGCTACGACGGGATT
B10: GCAGACU (DNA:RNA)
RNA: B1 RNA with A25G, G26C, G27A, C28G, U30C, C31U
DNA 1: CAATCTGAATTCCGGTCTCCC
DNA 2: TGGTGGCTACGACGGGATT
B11: GGUAUGU (DNA:RNA)
RNA: B1 RNA with A25G, G27U, C28A, A29U, U30G, C31U
DNA 1: CAATCTGAATTCCGGTCTCCC
DNA 2: TGGTGGCTACGACGGGATT
B12: CGGUCGU (DNA:RNA)
RNA: B1 RNA with A25C, C28U, A29C, U30G, C31U
DNA 1: CAATCTGAATTCCGGTCTCCC
DNA 2: TGGTGGCTACGACGGGATT
B13: CCCAGUA (DNA:RNA)
RNA: B1 RNA with A25C, G26C, G27C, C28A, A29G, C31A
DNA 1: CAATCTGAATTCCGGTCTCCC
DNA 2: TGGTGGCTACGACGGGATT
B14: GGUAUUG (DNA:RNA)
RNA: B1 RNA with A25G, G27U, C28A, A29U, C31G
DNA 1: CAATCTGAATTCCGGTCTCCC
DNA 2: TGGTGGCTACGACGGGATT
B15: ACGUAUG (DNA:RNA)
RNA: B1 RNA with G26C, C28U, C31G
DNA 1: CAATCTGAATTCCGGTCTCCC
DNA 2: TGGTGGCTACGACGGGATT
B16: ACGUAGC (DNA:RNA)
RNA: B1 RNA with G26C, C28U, U30G
DNA 1: CAATCTGAATTCCGGTCTCCC
DNA 2: TGGTGGCTACGACGGGATT
B17: GGUCCGU (DNA:RNA)
RNA: B1 RNA with A25G, G27U, A29C, U30G, C31U
DNA 1: CAATCTGAATTCCGGTCTCCC
DNA 2: TGGTGGCTACGACGGGATT
B18: ACGUCCC (DNA:RNA)
RNA: B1 RNA with G26C, C28U, A29C, U30C
DNA 1: CAATCTGAATTCCGGTCTCCC
DNA 2: TGGTGGCTACGACGGGATT
B19: GGUAUUA (DNA:RNA)
RNA: B1 RNA with A25G, G27U, C28A, A29U, C31A
DNA 1: CAATCTGAATTCCGGTCTCCC
DNA 2: TGGTGGCTACGACGGGATT
B20: CAGUAUG (DNA:RNA)
RNA: B1 RNA with A25C, G26A, C28U, C31G
DNA 1: CAATCTGAATTCCGGTCTCCC
DNA 2: TGGTGGCTACGACGGGATT
B21: AGUAUGU (DNA:RNA)
RNA: B1 RNA with G27U, C28A, A29U, U30G, C31U
DNA 1: CAATCTGAATTCCGGTCTCCC
DNA 2: TGGTGGCTACGACGGGATT
B22: GUCGGUA (DNA:RNA)
RNA: B1 RNA with A25G, G26U, G27C, C28G, A29G, C31A
DNA 1: CAATCTGAATTCCGGTCTCCC
DNA 2: TGGTGGCTACGACGGGATT
B23: CUUACUC (DNA:RNA)
RNA: B1 RNA with A25C, G26U, G27U, C28A, A29C
DNA 1: CAATCTGAATTCCGGTCTCCC
DNA 2: TGGTGGCTACGACGGGATT
B24: AACUUUU (DNA:RNA)
RNA: B1 RNA with G26A, G27C, C28U, A29U, C31U
DNA 1: CAATCTGAATTCCGGTCTCCC
DNA 2: TGGTGGCTACGACGGGATT
B25: AGUUUGA (DNA:RNA)
RNA: B1 RNA with G27U, C28U, A29U, U30G, C31A
DNA 1: CAATCTGAATTCCGGTCTCCC
DNA 2: TGGTGGCTACGACGGGATT
B26: UCUACAC (DNA:RNA)
RNA: B1 RNA with A25U, G26C, G27U, C28A, A29C, U30A
DNA 1: CAATCTGAATTCCGGTCTCCC
DNA 2: TGGTGGCTACGACGGGATT
B27: CAUCGCC (DNA:RNA)
RNA: B1 RNA with A25C, G26A, G27U, A29G, U30C
DNA 1: CAATCTGAATTCCGGTCTCCC
DNA 2: TGGTGGCTACGACGGGATT
B28: UACCUUG (DNA:RNA)
RNA: B1 RNA with A25U, G26A, G27C, A29U, C31G
DNA 1: CAATCTGAATTCCGGTCTCCC
DNA 2: TGGTGGCTACGACGGGATT
B29: UUUAACG (DNA:RNA)
RNA: B1 RNA with A25U, G26U, G27U, C28A, U30C, C31G
DNA 1: CAATCTGAATTCCGGTCTCCC
DNA 2: TGGTGGCTACGACGGGATT
B30: GGUCAAC (DNA:RNA)
RNA: B1 RNA with A25G, G27U, U30A
DNA 1: CAATCTGAATTCCGGTCTCCC
DNA 2: TGGTGGCTACGACGGGATT
B31: AUAUCUA (DNA:RNA)
RNA: B1 RNA with G26U, G27A, C28U, A29C, C31A
DNA 1: CAATCTGAATTCCGGTCTCCC
DNA 2: TGGTGGCTACGACGGGATT

These binders were tested against T1, RBFOX1 RRM RbFoxmut (Fox-RRM*) (assay: EMSA; HiTS-Eq, 1 nM pool, 10 min; buffer printed only for the single-RNA assays: 10 mM Tris pH 7.5, 150 mM NaCl, 3.4 mM EDTA, 0.001% NP-40, 30 C). Settings: tags: His6 N-terminal (pET28a); label: 5' 32P.
Method in brief: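 Relative association constants, normalised to the cognate motif, were derived by comparing read counts of each RNA species with those of the control reaction. The RNA sequenced was the free fraction, separated by 8% native PAGE after a 10 min equilibration in 50 µL of 1 nM 5′-radiolabelled RNA (7 randomized nucleotides) with increasing concentrations of purified wild-type or mutant RbFox RRM.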
For B1, the binding signal was 0.222 KA relative to UGCAUGU.
B2 was tested, and the binding signal was 0.134 KA relative to UGCAUGU.
In the case of B3, the binding signal is reported as 1.23 KA relative to UGCAUGU.
For B4, the binding signal was 0.133 KA relative to UGCAUGU.
With B5 the binding signal was 0.0738 KA relative to UGCAUGU.
In the case of B6, the binding signal is reported as 0.113 KA relative to UGCAUGU.
B7 was tested, and the binding signal was 0.186 KA relative to UGCAUGU.
With B8 the binding signal was 0.0525 KA relative to UGCAUGU.
In the case of B9, the binding signal is reported as 0.0834 KA relative to UGCAUGU.
B10 was tested, and the binding signal was 0.0704 KA relative to UGCAUGU.
For B11, the binding signal was 0.662 KA relative to UGCAUGU.
With B12 the binding signal was 0.104 KA relative to UGCAUGU.
For B13, the binding signal was 0.116 KA relative to UGCAUGU.
In the case of B14, the binding signal is reported as 0.466 KA relative to UGCAUGU.
With B15 the binding signal was 0.385 KA relative to UGCAUGU.
With B16 the binding signal was 0.122 KA relative to UGCAUGU.
In the case of B17, the binding signal is reported as 0.136 KA relative to UGCAUGU.
For B18, the binding signal was 0.056 KA relative to UGCAUGU.
In the case of B19, the binding signal is reported as 0.107 KA relative to UGCAUGU.
B20 was tested, and the binding signal was 0.566 KA relative to UGCAUGU.
With B21 the binding signal was 0.351 KA relative to UGCAUGU.
In the case of B22, the binding signal is reported as 0.2 KA relative to UGCAUGU.
In the case of B23, the binding signal is reported as 0.0513 KA relative to UGCAUGU.
With B24 the binding signal was 0.0643 KA relative to UGCAUGU.
With B25 the binding signal was 0.169 KA relative to UGCAUGU.
For B26, the binding signal was 0.0553 KA relative to UGCAUGU.
B27 was tested, and the binding signal was 0.125 KA relative to UGCAUGU.
With B28 the binding signal was 0.1 KA relative to UGCAUGU.
With B29 the binding signal was 0.112 KA relative to UGCAUGU.
With B30 the binding signal was 0.052 KA relative to UGCAUGU.
B31 was tested, and the binding signal was 0.124 KA relative to UGCAUGU.
